Potency and viability (% of DMSO) data for 22 compounds are collected here from PubChem BioAssay (NCATS).

Records with an inconclusive call do not appear. The source made the active and inactive calls. Calls come from the whole dose curve; as a rule, active = well fitted curve in the direction sought with a large enough effect; inconclusive = small, poorly fitted or top-dose-only effect, or another doubt; inactive = no such curve, though single readings can be large; an effect the other way counts as inactive or inconclusive.

Assay [1] is described as follows: Quantitative High-Throughput drug screen in 47 multiple myeloma cell lines against the NCATS MIPE library collection: ARP1_JJKsccF8 cell viability assay (AID 1918928; note: nearly all actives have a fitted effect of over 40% in size). In outline: (§1)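 500 cells/well; MIPE 4.0 library pinned in; 48 h, 37 °C, 5% CO2; CellTiter-Glo ATP luminescence. Controls: DMSO = 100% viability, medium only = 0%.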
A short description of assay [2]: Quantitative High-Throughput drug screen in 47 multiple myeloma cell lines against the NCATS MIPE library collection: ARD_JJKsccE7 cell viability assay (AID 1918929). In outline:
(§2)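 Viability readout: CellTiter-Glo luminescence following 5 min room-temperature incubation with reagent. Prior exposure: 48 h, 37C, humidified 5% CO2, 500 cells per well.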

A short description of assay [3]: Quantitative High-Throughput drug screen in 47 multiple myeloma cell lines against the NCATS MIPE library collection: Karpas620_DSMZ cell viability assay (AID 1918959). Note: nearly all actives have a fitted effect of over 30% in size. In outline:
(§3)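 qHTS of the MIPE 4.0 collection: 500 myeloma cells/well, 48 h drug exposure at 37C in 5% CO2, then CellTiter-Glo for 5 min at room temperature before luminescence reading.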

A short description of assay [4]: Quantitative High-Throughput drug screen in 47 multiple myeloma cell lines against the NCATS MIPE library collection: KMM1_JCRB cell viability assay (AID 1918960). Note: nearly all actives have a fitted effect of over 30% in size. In outline: as §1
Assay [5] is described as follows: Quantitative High-Throughput drug screen in 47 multiple myeloma cell lines against the NCATS MIPE library collection: Karpas417_ECACC cell viability assay (AID 1918961). The following applies: Karpas417 myeloma viability, CellTiter-Glo ATP luminescence, 48 h; viability (% of DMSO): at 45.8 µM (top of the series) unless noted. In outline: (§4)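 Luminescent ATP measurement with CellTiter-Glo gives viability, scaled between DMSO-only wells (100%) and media-only wells (0%). Cells, 500 per well, faced library compounds for 48 hours at 37C.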

Assay [6] can be described thus: Quantitative High-Throughput drug screen in 47 multiple myeloma cell lines against the NCATS MIPE library collection: KHM11_PLB cell viability assay (AID 1918962). Note: nearly all actives have a fitted effect of over 35% in size. In outline: as §3
Assay [7] in a line: Quantitative High-Throughput drug screen in 47 multiple myeloma cell lines against the NCATS MIPE library collection: JIM3_ECACC cell viability assay (AID 1918963; note: nearly all actives have a fitted effect of over 35% in size). In outline: as §3
Assay [8] is described as follows: Quantitative High-Throughput drug screen in 47 multiple myeloma cell lines against the NCATS MIPE library collection: INA6_PLB cell viability assay (AID 1918965; note: nearly all actives have a fitted effect of over 55% in size). In outline:
as §4

Assay [9] in a line: Quantitative High-Throughput drug screen in 47 multiple myeloma cell lines against the NCATS MIPE library collection: JJN3_DSMZ cell viability assay (AID 1918966; note: nearly all actives have a fitted effect of over 50% in size). In outline:
as §2

Assay [10] is described as follows: Quantitative High-Throughput drug screen in 47 multiple myeloma cell lines against the NCATS MIPE library collection: JIM1_ECACC cell viability assay (AID 1918964). In outline:
as §2
Potency is the fitted concentration of half-maximal effect.

For the compound `S=C(NCc1ccc2c(c1)OCO2)N1CCN(c2ncnc3c2oc2ccccc23)CC1`, the Potency in assay [1] was 3.03 µM (active); in [2] it was 0.855 µM (active); in assay [3] it was 2.41 µM (active); in assay [4], 1.36 µM (active); in assay [5], 4.29 µM (active); in assay [6] it was 0.855 µM (active). Also, the results for the Potency in [7] and in assay [8] were 5.4 µM (active) and 1.08 µM (active), respectively.
As to `O=C(O)[C@@H](c1ccc(OCc2ccc3ccccc3n2)cc1)C1CCCC1`, the Potency result in assay [1], in [2], in assay [3], in [4], in assay [6] and in assay [7] was “inactive” each time. Moreover, in assay [8], the Potency result is “inactive”.
`CCOc1cc(N2CCC(O)CC2)ccc1Nc1ncc2c(n1)N(C)c1ccccc1C(=O)N2C`: the Potency in [1] is 10.5 µM (active); in assay [2], 1.05 µM (active); in [3], 0.332 µM (active); in [4], 1.18 µM (active); in [6], 0.935 µM (active); in assay [7], 8.33 µM (active). Further, in [8], the Potency was 2.64 µM (active).
With `OC(CN1CCC(Cc2ccc(F)cc2)CC1)c1ccc(Cl)cc1` (stereo not given), the Potency result in [1], in assay [2], in [3], in assay [4] and in [7] was “inactive” in each case.
On to `O=C(Nc1cccnc1)N1CCC(Cc2cccc(Oc3ccc(C(F)(F)F)cn3)c2)CC1`, for which the Potency in assay [1] is 18.7 µM (active); in assay [2] it was 11.8 µM (active); in [3], 14.8 µM (active); in assay [4] it was 7.43 µM (active); in assay [8], 11.8 µM (active).
Consider `Cc1ccccc1C(OCCN(C)C)c1ccccc1` (stereo not given), for which the Potency entry in assay [1], in assay [2], in assay [3], in assay [4], in assay [6] and in assay [7] was “inactive” in each case.
With `CO[C@@H]1[C@H](N(C)C(=O)c2ccccc2)C[C@H]2O[C@]1(C)n1c3ccccc3c3c4c(c5c6ccccc6n2c5c31)C(=O)NC4`, the Potency is 2.35 µM (active) in [1]; 1.05 µM (active) in [2]; 1.66 µM (active) in assay [3]; 2.35 µM (active) in [4]; 0.469 µM (active) in assay [5]; 0.132 µM (active) in [8]. The Potency in assay [9] was 4.18 µM (active).
On to `Cc1n[nH]c(C)c1Cc1sc2c(c1C(=O)N1C[C@H](O)CO1)c(=O)n(C)c(=O)n2CC(C)C`, for which the Potency result in [1], in [2], in assay [3], in assay [6], in assay [7] and in [10] was “inactive” each time. The Potency in assay [4] was 0.0118 µM (active); in [5], 0.0209 µM (active).
In the case of `CCCc1nc2c(C)cc(-c3nc4ccccc4n3C)cc2n1Cc1ccc(-c2ccccc2C(=O)O)cc1`, the Potency entry in assay [1], in assay [2], in assay [3], in assay [4], in assay [6] and in [7] was “inactive” each time. Further, in assay [10], the Potency was 0.0026 µM (active).
As to `NNCCc1ccccc1`, the Potency was 20.9 µM (active) in [1], 16.6 µM (active) in assay [3] and 18.7 µM (active) in assay [9]. For the same compound, the Potency entry in [2], in [5], in assay [6] and in assay [7] was “inactive” in each case.
In the case of `NS(=O)(=O)c1cc2c(cc1Cl)NC=NS2(=O)=O`, the Potency entry in assay [1], in [2], in assay [3], in assay [4], in assay [7] and in assay [10] was “inactive” in each case. The Potency result in assay [8] is “inactive”.
For the compound `Cc1cc(C=c2sc3nc4ccccc4n3c2=O)c(C)n1-c1ccccc1`, the values for the Potency in [1], in assay [6] and in assay [9] were 6.62 µM (active), 0.833 µM (active) and 4.18 µM (active), respectively. For the same compound, the Potency result in assay [2], in assay [3], in assay [4], in assay [7] and in assay [10] was “inactive” throughout.
For `Cc1ccnc(NS(=O)(=O)c2ccc(NC(=O)Nc3ccc(S(=O)(=O)Nc4nccc(C)n4)cc3)cc2)n1`, in assay [1], the Potency result is “inactive”. The Potency is 23.5 µM (active) in assay [2], 16.6 µM (active) in [3], 14.8 µM (active) in [4] and 16.6 µM (active) in [10].
On to `Cc1cc(SCc2sc(-c3ccc(C(F)(F)F)cc3)nc2C)ccc1OCC(=O)O`, for which the Potency entry in [1], in assay [2], in assay [3] and in [4] was “inactive” each time. Also, the Potency in assay [7] and in [8] was 18.7 µM (active) throughout.
In the case of `CNC[C@H](O)c1cccc(O)c1`, the Potency result in assay [1], in assay [2], in assay [7] and in assay [8] was “inactive” each time. Besides, the Potency in [4] is 5.26 µM (active).
With `Oc1cccc(-c2nc(N3CCOCC3)c3oc4ncccc4c3n2)c1`, the Potency was 0.0241 µM (active) in [1]; 0.0959 µM (active) in assay [3]; 0.0136 µM (active) in assay [4]; 0.0762 µM (active) in assay [7]; 0.0121 µM (active) in assay [10]; 0.215 µM (active) in assay [8]. Moreover, the Potency in [9] was 0.108 µM (active). Moreover, the viability (% of DMSO) in assay [5] was 2.23% [at 92.2 µM] (active).
As for `CNCc1ccc(-c2[nH]c3cc(F)cc4c3c2CCNC4=O)cc1`, the Potency entry in assay [1], in [3] and in assay [9] was “inactive” in each case. The Potency in assay [2] was 5.9 µM (active); in [8] it was 23.5 µM (active).
For `Nc1nc2c(ncn2COCCO)c(=O)[nH]1`, the Potency result in assay [1], in assay [3], in [4], in assay [6] and in assay [7] was “inactive” in each case.
As for `COc1cc2nccc(Oc3ccc(NC(=O)NC4CC4)c(Cl)c3)c2cc1C(N)=O`, the Potency in assay [1] is 14.8 µM (active); in assay [4] it was 3.72 µM (active); in assay [7], 13.2 µM (active); in [8], 16.6 µM (active); in [9] it was 1.48 µM (active). Also, the Potency result in assay [3] and in [5] was “inactive” each time.
With `COc1cc2c(cc1OC)CN(CCc1ccc(NC(=O)c3cccc4c(=O)c5cccc(OC)c5[nH]c34)cc1)CC2`, the Potency result in assay [1], in assay [2], in assay [4] and in assay [10] was “inactive” throughout. The Potency in assay [7] is 6.62 µM (active).
In the case of `CCCn1c(=O)c2[nH]c(C34CC5CC3C[C@@H](C5)C4)nc2n(CCC)c1=O`, the Potency was 9.35 µM (active) in [1] and 13.2 µM (active) in [9]. Moreover, the Potency result in [2], in assay [3], in assay [7] and in assay [8] was “inactive” each time.
In the case of `Cc1cnc(NC(=O)C2=C(O)c3ccccc3S(=O)(=O)N2C)s1`, the Potency result in assay [1], in assay [3], in assay [4], in assay [7], in assay [10] and in [9] was “inactive” throughout.
